The text below walks through data of PubChem BioAssay (Tox21).

Where “and” joins values, the source holds several entries; their conditions need not be identical. Equal entries are not always repeated. Records with an inconclusive call do not appear. The source holds several records for some structures; these can differ, active in one and inactive in another. Calls of active or inactive are those of the source. Unless noted, calls come from the whole dose curve; as a rule, active = well fitted curve in the direction sought with a large enough effect in the repeat runs; inconclusive = weak or mixed curves; inactive = no such curve, though single readings can be large; an effect the other way counts as inactive or inconclusive.

The target in test [1] is Progesterone receptor (Homo sapiens) (UniProt P06401). Put plainly: qHTS assay to identify small molecule antagonists of the progesterone receptor (PR) signaling pathway (AID 1346795; active = well fitted inhibition curve with a large enough effect in the signal ratio in the repeat runs, not every such curve was filed as active; the % refers to the signal ratio; note: potency is the fitted concentration of half-maximal effect). The gist of the method:
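Screening used a GripTite HEK293T line with PR-responsive UAS-beta-lactamase. Cells were challenged with compound in the presence of 1 nM R5020 final for 16 hr at 37C; B/G FRET substrate, 2 hr room temperature, fluorescence.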
Background: In qHTS, concentration-response curves come from the screen itself.

A short description of test [2]: qHTS assay to identify small molecule antagonists of the progesterone receptor (PR) signaling pathway - cell viability counter screen (AID 1346798). For activity change, negative = cytotoxicity: series mostly up to about 92 µM. Note: nearly all actives have a fitted effect of over 50% in size. Note: potency is the fitted concentration of half-maximal effect. The gist of the method:
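Measures cytotoxicity in parallel with the PR antagonist reporter read: HEK293T PR-UAS-bla cells get compound and R5020 for 16 hr, and remaining viable cells are quantified by CellTiter-Glo luminescence.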

Test [3] can be described thus: qHTS assay to identify small molecule agonists of the progesterone receptor (PR) signaling pathway - cell viability counter screen (AID 1346799; calls by dose curve; note: nearly all actives have a fitted effect of over 45% in size; note: potency is the fitted concentration of half-maximal effect). In short, it runs like this: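 Using the same plates as the PR reporter screen, HEK293T PR-UAS-bla cells received compounds for 16 hr at 37C and were then lysed with CellTiter-Glo; luminescence was read 30 min later at room temperature.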

Test [4] is described as follows: qHTS assay to identify small molecule antagonists of the TGF-beta/Smad signaling pathway - cell viability counter screen (AID 1346824). Note: nearly all actives have a fitted effect of over 50% in size. In short, it runs like this:
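SBE-bla HEK 293T cells, incubated overnight, then compound plus 0.25 ng/mL TGF-beta1 (stock added) for 5 hr at 37 C. Viability was read in the same wells by CellTiter-Glo luminescence after 30 min at room temperature.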

A short description of test [5]: qHTS assay to identify small molecule agonists of the TGF-beta/Smad signaling pathway - cell viability counter screen (AID 1346829). Note: top concentration of the series differs between compounds; nearly all actives have a fitted effect of over 45% in size. In short, it runs like this: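 Cytotoxicity counter screen: CellTiter-Glo luminescence (30 min, room temperature) measured in the SBE-bla HEK 293T reporter wells after 5 hr compound treatment at 37 C and the 2 hr substrate step.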
The nature of test [6]: qHTS assay to identify small molecule agonists of the TGF-beta/Smad signaling pathway (AID 1346859; active = well fitted activation curve with a large enough effect in the signal ratio in the repeat runs, not every such curve was filed as active; the % refers to the signal ratio; note: series mostly up to about 77 µM). In short, it runs like this: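 Beta-lactamase reporter activity downstream of Smad binding elements was measured in stably transfected HEK 293T cells; compounds were incubated for 5 hr, substrate for 2 hr at room temperature.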
The nature of test [7]: Human pregnane X receptor (PXR) small molecule agonists, qHTS cell viability counter screen (AID 1346977). Note: nearly all actives have a fitted effect of over 50% in size. Note: potency is the fitted concentration of half-maximal effect. In short, it runs like this:
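After a 5hr pre-incubation, PXR-Luc HepG2 cells received compounds plus positive control in DMSO and were kept 24hr at 37C. Cell viability was quantified by fluorescence from CellTiter-Fluor added for the final hour.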

A short description of test [8]: Caspase-3/7 induction in HepG2 cells by small molecules, qHTS assay (AID 1346978). Note: nearly all actives have a fitted effect of over 15% in size. In short, it runs like this: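 Wild-type HepG2 cells, 2,000/well, settled 5 hr at 37 C and 5% CO2, then compound-treated for 17 hr; caspase-3/7 activity read by luminescent Caspase-Glo 3/7 after 30 min at room temperature.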
Test [9] addresses Thyrotropin-releasing hormone receptor (Homo sapiens) (UniProt P34981). Put plainly: qHTS assay to identify small molecule antagonists of the thyrotropin-releasing hormone receptor (TRHR) signaling pathway (AID 1346877; active = well fitted inhibition curve with a large enough effect in the repeat runs, not every such curve was filed as active; note: series mostly up to about 51 µM). The gist of the method:
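Kinetic fluorescence (3 min, 1 s resolution) following stimulation with TRH at 1 nM final; HEK293 cells bearing human TRHR; 5 min compound preincubation at RT; concentration-response over 15 points, triplicates.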

Test [10] shares this target. Put plainly: qHTS assay to identify small molecule agonists of the thyrotropin-releasing hormone receptor (TRHR) signaling pathway (AID 1346891; calls by dose curve;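 note: HEK293 cells expressing TRHR with calcium dye readout; series mostly up to about 58 µM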). The gist of the method:
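Overnight-plated (18 h, 37 °C, 5% CO2) TRHR-Hek293 cells; 2 h calcium dye at 37 °C; compound in DMSO; 3-min kinetic fluorescence read.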
% is set by controls: 0 for no effect and ±100 for the full control effect.

Sequence of Progesterone receptor (Homo sapiens) (P06401 whole entry, looked up): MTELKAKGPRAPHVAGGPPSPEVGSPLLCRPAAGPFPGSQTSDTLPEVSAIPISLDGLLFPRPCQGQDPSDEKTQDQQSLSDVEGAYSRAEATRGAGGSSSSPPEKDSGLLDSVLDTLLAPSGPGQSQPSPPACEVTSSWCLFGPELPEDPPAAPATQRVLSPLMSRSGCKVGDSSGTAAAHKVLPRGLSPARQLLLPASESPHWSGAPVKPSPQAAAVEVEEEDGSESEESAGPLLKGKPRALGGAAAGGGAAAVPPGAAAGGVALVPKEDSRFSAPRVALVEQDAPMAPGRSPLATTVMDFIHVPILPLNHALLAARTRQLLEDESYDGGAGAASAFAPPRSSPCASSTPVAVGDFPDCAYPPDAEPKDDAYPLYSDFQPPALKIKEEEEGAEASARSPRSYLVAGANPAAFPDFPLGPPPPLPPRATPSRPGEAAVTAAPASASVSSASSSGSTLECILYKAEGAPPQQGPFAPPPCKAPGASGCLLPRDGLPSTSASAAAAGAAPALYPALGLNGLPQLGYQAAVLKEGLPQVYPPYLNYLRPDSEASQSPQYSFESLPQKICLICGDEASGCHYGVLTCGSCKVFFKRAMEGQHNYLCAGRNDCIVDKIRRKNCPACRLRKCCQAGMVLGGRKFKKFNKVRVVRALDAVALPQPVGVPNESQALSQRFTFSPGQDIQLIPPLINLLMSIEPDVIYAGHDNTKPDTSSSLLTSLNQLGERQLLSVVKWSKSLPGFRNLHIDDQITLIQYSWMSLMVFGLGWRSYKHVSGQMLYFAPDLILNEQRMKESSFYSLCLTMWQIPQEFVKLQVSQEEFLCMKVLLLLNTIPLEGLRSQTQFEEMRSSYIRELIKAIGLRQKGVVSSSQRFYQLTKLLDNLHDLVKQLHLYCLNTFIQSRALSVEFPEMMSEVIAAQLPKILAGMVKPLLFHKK
Sequence of Thyrotropin-releasing hormone receptor (Homo sapiens) (P34981 whole entry, looked up): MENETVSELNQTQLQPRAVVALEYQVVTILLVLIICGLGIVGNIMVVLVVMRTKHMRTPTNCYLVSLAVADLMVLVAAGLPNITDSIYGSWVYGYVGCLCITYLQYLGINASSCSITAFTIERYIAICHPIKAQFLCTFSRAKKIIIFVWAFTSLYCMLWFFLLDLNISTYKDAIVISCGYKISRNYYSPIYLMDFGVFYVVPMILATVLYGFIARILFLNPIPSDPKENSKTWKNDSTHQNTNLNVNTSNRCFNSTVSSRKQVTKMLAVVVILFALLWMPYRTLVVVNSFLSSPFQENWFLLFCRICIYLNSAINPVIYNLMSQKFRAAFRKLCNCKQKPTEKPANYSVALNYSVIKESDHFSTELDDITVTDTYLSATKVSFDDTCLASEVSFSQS

Turning to `CCn1cc(C(=O)O)c(=O)c2cc(F)c(N3CCNC(C)C3)c(F)c21` (stereo not drawn), the Potency result in [1], in test [2], in test [3], in [4], in test [5] and in test [7] was “inactive” each time. For the same molecule, the Potency entry in [8] was “inactive”. In addition, in test [6], the molecule was classed as inactive.
Regarding `COc1nc(C)nc(Cl)c1NC1=NCCN1`, the Potency result in [1], in [2], in test [3], in test [4], in test [5] and in test [9] was “inactive” in each case. The Potency entry in [7] and in test [8] was “inactive” in each case. In addition, the result in test [6] was inactive.
Regarding `C=C(C)C1CC=C(C)C(OC(C)=O)C1` (stereo not drawn), the Potency result in test [1], in [2], in test [3], in [4], in test [5] and in test [7] was “inactive” throughout. Also, in [8], the Potency entry was “inactive”. The outcome in test [6] was inactive.
For `O=C(Cl)c1cccc(C(=O)Cl)c1`, the Potency result in [1], in [2], in [3], in test [4], in [5] and in test [9] was “inactive” throughout. Moreover, the Potency entry in test [10], in test [7] and in test [8] was “inactive” throughout. In [6], the result was inactive.
`CC(=O)N[C@@H](CS)C(=O)O`: the Potency result in [1], in test [2], in test [3], in test [4], in test [5] and in test [7] was “inactive” throughout. Moreover, the Potency result in [8] is “inactive”. In addition, in [6], the outcome was inactive.
On to `Nc1ccc(O)cc1`, for which the Potency result in test [1], in test [2], in test [3], in test [4], in test [5] and in test [9] was “inactive” each time. Also, the Potency entry in test [8] was “inactive”. In test [6], the molecule was called inactive. Besides, the Potency in test [7] was 56.6 µM (active) and inactive.
Take `C1COC(NC(C2CC2)C2CC2)=N1`: the Potency entry in [1], in test [2], in [3], in test [4], in test [5] and in test [9] was “inactive” throughout. For the same molecule, the Potency result in test [10], in test [7] and in [8] was “inactive” in each case. In addition, the outcome in [6] was inactive.
For the molecule `CC(C)(C)NCC(O)c1cc(O)cc(O)c1` (stereo not drawn), the Potency result in test [1], in [2], in test [3], in test [4], in test [5] and in [9] was “inactive” in each case. In addition, the Potency result in test [7] and in test [8] was “inactive” throughout. For the same molecule, the outcome in test [6] was inactive.
For `Cc1scc2c1N(C(=O)CN1CCN(C)CC1)c1ccccc1NC2=O`, the Potency entry in [1], in test [2], in [3], in [4], in [5] and in [9] was “inactive” in each case. In addition, the Potency result in test [7] and in test [8] was “inactive” each time. The call in test [6] was inactive.
Consider `CO[Si](OC)(OC)c1ccccc1`, for which the Potency entry in test [1], in test [2], in [3], in test [4], in [5] and in test [9] was “inactive” throughout. For the same molecule, the Potency entry in test [10], in test [7] and in [8] was “inactive” in each case. For the same molecule, the outcome in [6] was inactive.
Turning to `c1ccc2n[nH]nc2c1`, the Potency result in test [1], in test [2], in test [3], in test [4], in test [5] and in test [7] was “inactive” in each case. Besides, in [8], the Potency entry was “inactive”. Besides, the molecule was classed as inactive in test [6].
As for `NC(Cc1ccc(Cl)cc1)C(=O)O` (stereo not drawn), the activity change, negative = inhibition in test [1] is -0.261% [at 0.348 µM] (inactive). Further, the activity change, negative = cytotoxicity is -9.96% [at 0.348 µM] (inactive) in test [2], -7.43% [at 0.349 µM] (inactive) in test [3], -10.5% [at 0.29 µM] (inactive) in test [5] and 6.84% [at 0.349 µM] (inactive) in test [7]. In test [4], the viability change, negative = cytotoxic is 4.44% [at 0.29 µM] (inactive). In addition, the activation in test [6] was 0.242% [at 0.29 µM] (inactive). For the same molecule, the activity, negative = inhibition in test [9] is -6.16% [at 0.194 µM] (inactive). Besides, the caspase activation in [8] was -0.871% [at 0.349 µM] (inactive).
With `C=CC(=O)OCCCCCCCC`, the Potency entry in [1], in [2], in test [3], in test [4], in test [5] and in test [7] was “inactive” throughout. The Potency result in [8] is “inactive”. Moreover, the molecule was called inactive in [6].
In the case of `CCn1c2ccccc2c2cc(N)ccc21`, the Potency in test [1] was 34.4 µM (active). The Potency result in [2], in test [3], in test [4], in test [5], in test [9] and in [7] was “inactive” in each case. In addition, the Potency entry in test [8] is “inactive”. The molecule was classed as inactive in test [6].
As for `O=C(OCc1ccccc1)c1ccc(O)cc1`, the Potency in test [1] was 34.4 µM (active) and 26.6 µM (active). The Potency result in test [2], in [3], in test [4], in test [5], in [9] and in test [7] was “inactive” in each case. In addition, the Potency result in test [8] is “inactive”. Also, the molecule was classed as inactive in test [6].
Consider `NC12CC3CC(CC(C3)C1)C2`, for which the Potency entry in [1], in test [2], in test [3], in [4], in test [5] and in test [7] was “inactive” each time. Besides, the Potency entry in test [8] was “inactive”. Besides, the call in test [6] was inactive.
On to `COc1ccc(Cc2cnc(N)nc2N)cc1OC`, for which the Potency entry in test [1], in [2], in [3], in test [4], in test [5] and in test [9] was “inactive” throughout. Besides, the Potency entry in [7] and in [8] was “inactive” each time. Besides, the result in test [6] was inactive.
Turning to `CCCC(=O)c1ccccc1`, the Potency entry in test [1], in test [2], in test [3], in test [4], in [5] and in test [9] was “inactive” throughout. Moreover, the Potency entry in test [7] and in test [8] was “inactive” each time. Moreover, the result in [6] was inactive.
Turning to `c1cc(C(c2ccc(OCC3CO3)cc2)C(c2ccc(OCC3CO3)cc2)c2ccc(OCC3CO3)cc2)ccc1OCC1CO1` (stereo not drawn), the Potency result in test [1], in test [2], in [3], in test [4], in test [5] and in test [9] was “inactive” throughout. Besides, the Potency result in test [10], in [7] and in [8] was “inactive” in each case.
`CCC[C@H](N[C@@H](C)C(=O)N1[C@H](C(=O)O)C[C@@H]2CCCC[C@@H]21)C(=O)OCC`: the Potency result in [1], in test [2], in test [3], in [4], in test [5] and in [7] was “inactive” throughout. Moreover, the Potency entry in test [8] was “inactive”. Besides, the molecule was called inactive in test [6].
Take `Nc1cc(Cl)c(-c2cc(Cl)c(N)cc2Cl)cc1Cl`: the Potency is 2.73 µM (active) in [1]; 38.5 µM (active) and 43.3 µM (active) in test [2]; 30.6 µM (active) and 21.7 µM (active) in test [3]; 50.1 µM (active) and 68.6 µM (active) in test [7]. The result in test [6] was inactive. Also, the Potency result in test [9] and in test [10] was “inactive” in each case.
